Test results published in the supplement of paper PMC6555819.

Experiments:
Experiment in all cases: PBM binding z-score (relative to random genomic background probes); higher = stronger binding; sequences stand for … in GC…GCGATTGACAGCGTAGAATGAAGG
[1] = tested on: FXR:RXRa (NR concentration 270 nM, RXRa partner concentration 90 nM)
Method in brief: (§1)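 Ligand-free nuclear receptor dimers were applied to custom Agilent 4×180K protein-binding microarrays whose double-stranded probes carried direct-repeat seeds, single-nucleotide variants, half-site ablations and random human genomic background sequences in 34-nt variable regions. Incubation lasted 1 h. Binding z-scores were computed against the random background probes from regression-normalized fluorescence.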

[2] = tested on: LXRa:RXRa (NR concentration 270 nM, RXRa partner concentration 90 nM)
Method in brief: as §1

[3] = tested on: LXRa homodimer (NR concentration 270 nM)
Method in brief: as §1

[4] = tested on: LXRb:RXRa (NR concentration 270 nM, RXRa partner concentration 90 nM)
Method in brief: as §1

[5] = tested on: LXRb homodimer (NR concentration 270 nM)
Method in brief: as §1

[6] = tested on: PPARa:RXRa (NR concentration 270 nM, RXRa partner concentration 90 nM)
Method in brief: as §1

[7] = tested on: PPARg:RXRa (NR concentration 180 nM, RXRa partner concentration 90 nM)
Method in brief: as §1

[8] = tested on: PPARg:RXRa 270nM:90nM, anti-RXR (NR concentration 270 nM, RXRa partner concentration 90 nM)
Method in brief: as §1

[9] = tested on: PPARg:RXRa 30nM:10nM, anti-RXR (NR concentration 30 nM, RXRa partner concentration 10 nM)
Method in brief: as §1

[10] = tested on: PPARg:RXRa 90nM:30nM, anti-RXR (NR concentration 90 nM, RXRa partner concentration 30 nM)
Method in brief: as §1

[11] = tested on: PPARg:RXRa DBDmut IVT, anti-RXR (DBD mutation: RXRa K156A/R161A, NR concentration 270 nM, RXRa partner concentration 90 nM)
Method in brief: as §1

[12] = tested on: PPARg:RXRa IVT, anti-PPARg (NR concentration 270 nM, RXRa partner concentration 90 nM)
Method in brief: as §1

[13] = tested on: PPARg DBDmut:RXRa IVT, anti-PPARg (DBD mutation: PPARg1 K132A/R137A, NR concentration 270 nM, RXRa partner concentration 90 nM)
Method in brief: as §1

[14] = tested on: PPARg DBDmut IVT, anti-PPARg (DBD mutation: PPARg1 K132A/R137A, NR concentration 270 nM)
Method in brief: as §1

[15] = tested on: PPARg homodimer (NR concentration 180 nM)
Method in brief: as §1

[16] = tested on: PXR:RXRa (NR concentration 270 nM, RXRa partner concentration 90 nM)
Method in brief: as §1

[17] = tested on: PXR homodimer (NR concentration 270 nM)
Method in brief: as §1

[18] = tested on: RARa:RXR (NR concentration 270 nM, RXRa partner concentration 90 nM)
Method in brief: as §1

[19] = tested on: RARa homodimer (NR concentration 270 nM)
Method in brief: as §1

[20] = tested on: RARb:RXRa (NR concentration 270 nM, RXRa partner concentration 90 nM)
Method in brief: as §1

Row | Sequence | PBM binding z-score [1] | PBM binding z-score [2] | PBM binding z-score [3] | PBM binding z-score [4] | PBM binding z-score [5] | PBM binding z-score [6] | PBM binding z-score [7] | PBM binding z-score [8] | PBM binding z-score [9] | PBM binding z-score [10] | PBM binding z-score [11] | PBM binding z-score [12] | PBM binding z-score [13] | PBM binding z-score [14] | PBM binding z-score [15] | PBM binding z-score [16] | PBM binding z-score [17] | PBM binding z-score [18] | PBM binding z-score [19] | PBM binding z-score [20]
1 | ACTAGCAGGCCGAGTTTGGGTCACTCAAACAAAG | -0.115 | -0.146 | -0.389 | 0.653 | -0.928 | 1.21 | -0.2 | -0.103 | -0.644 | -0.461 | -0.462 | 0.793 | -0.125 | -0.727 | -0.382 | 0.617 | -0.458 | 1.21 | -1.01 | 1.29
2 | TAGCCTAGCTCATTGGGCCAGTATAGTACGCATC | -0.7 | -0.917 | -0.393 | -0.751 | -0.9 | -0.564 | 0.238 | -0.576 | -0.321 | -0.323 | 0.043 | -0.244 | -0.824 | -1.08 | -1.36 | -0.795 | -0.368 | -0.451 | -1.17 | -0.719
3 | TCTAACAGGCCAGAGGGTCACTCAAGAGGTACGG | 1.24 | 1.31 | -0.315 | 1.47 | -0.439 | 2.54 | 1.41 | 2.62 | 3.2 | 2.71 | 1.73 | 0.466 | -0.318 | -0.0122 | 1.11 | 1.86 | -0.0848 | 2.6 | -0.0287 | 2.27
4 | CCTACTGGGCCACAAAGGTCATTGATGCCGATAA | 4.47 | 5.11 | 4.74 | 4.39 | 0.772 | 5.25 | 6.17 | 5.75 | 3.17 | 5.54 | 4.98 | 5.53 | 0.0367 | -0.795 | 3.95 | 5.34 | 5.11 | 5.76 | 1.78 | 4.2
5 | CAAACTAGGTAACGAAAGGTCAAAGTCGAATGAC | 4.96 | 7.4 | 6.74 | 6.41 | 2.26 | 5.8 | 6.82 | 6.42 | 3.66 | 5.76 | 7.04 | 6.76 | 1.27 | 1.33 | 3.34 | 5.5 | 1.94 | 5.55 | 2.01 | 4.38
6 | CCTCGGAGGACAACAGGAGGTCAGTGCTGCCAGA | 0.821 | 1.62 | 1.58 | 1.15 | -0.378 | 1.62 | 0.333 | 0.375 | -0.857 | -0.495 | -0.0147 | 0.469 | -1.04 | -1.78 | 0.702 | 1.78 | 0.131 | 2.05 | 0.116 | 2.92
7 | TCTGCTAGGTCCACGATGGTCAGCTAATCTGCTA | -0.34 | -0.399 | -0.522 | -0.79 | -0.988 | -0.24 | -0.332 | 0.324 | 1.16 | 0.768 | 0.568 | -0.114 | -0.95 | -0.628 | -0.907 | -0.483 | -1.23 | -0.477 | -1.27 | 0.204
8 | GCTAGTTGTTCAGTAAAAGGTCACACACCGGTCG | 3.26 | 4.29 | 4.24 | 4.06 | 0.882 | 4.13 | 1.84 | 3.57 | 1.49 | 3.27 | 0.391 | 1.95 | 0.53 | 0.109 | 3.86 | 4.88 | 1.13 | 5.29 | 2.41 | 3.91
9 | ACGGACAGGTGAGTGAAGGTAACTCAGCTGGACG | 0.715 | 0.141 | -0.591 | -0.294 | -0.864 | 0.253 | 0.452 | 0.12 | -0.363 | 0.0719 | 0.373 | 0.578 | -0.111 | -0.701 | -0.338 | -0.142 | -0.376 | 0.477 | -0.21 | 0.913
10 | TCATATAGGTAAAGCTGAAAGTCGAACGATATGA | 0.358 | 0.331 | -0.286 | 0.366 | -0.268 | 0.995 | 0.806 | 1.97 | 3.45 | 2.72 | 3.57 | 2.35 | 0.591 | 1.09 | -0.748 | 0.2 | -0.49 | 0.193 | -0.464 | 0.205
11 | CGAACTAGGTCATTGACAGAACAGTGAATAGTAA | 4.26 | 2.84 | 0.516 | 2 | 0.18 | 4.66 | 7.52 | 6.34 | 4.05 | 5.58 | 7.82 | 8.32 | 1.7 | 2.64 | 1.37 | 1.39 | -0.216 | 1.99 | 0.356 | 3.56
12 | ACTCGCAGGCCAAGGGTCACTCAAGATTAGTCCG | 2.83 | 3.23 | 0.261 | 2.88 | -0.377 | 4.4 | 5.6 | 6.01 | 4.12 | 5.92 | 0.79 | 2.88 | -0.175 | 0.18 | 2.03 | 3.45 | -0.231 | 4.23 | 0.673 | 3.6
13 | CCTCCTGGGCCATTCAGAGGTCATTGATCATATG | 2.62 | 4.24 | 6.14 | 3.46 | -0.028 | 3.23 | 0.59 | 1.78 | 0.334 | 0.958 | 0.035 | 1.4 | -0.946 | -1.05 | 2.13 | 4.87 | 2.7 | 4.93 | 0.138 | 3.04
14 | TCATATAGGTAAAGGTGAAGGTCGAACGATATGA | 1.28 | 1.29 | -0.098 | 1.57 | 0.0286 | 3.41 | 4.01 | 4.29 | 4.42 | 4.54 | 4.25 | 4.21 | 1.49 | 1.44 | 1.37 | 1.57 | 0.53 | 2 | 0.708 | 2.45
